Screening results from PubChem.
In the library only some 3.5% were active in any assay of this set; here they are far more common.
FBW7 act: FBW7 E3 ligase activators, primary screen, biochemical, AlphaScreen, human | AlphaScreen FBW7–phospho-cyclin E peptide binding, activator screen | 0.13% of 650,000 active | normalized activity (activation), % at 26.1 µM | AID 1259310, 2017; in the data active = normalized activity above about 1.9%;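 note: purified mutant Fbw7 with reduced substrate affinity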
MITF primary: MITF inhibitors, primary screen, biochemical, AlphaScreen, human; AlphaScreen MITF homodimerization, bead proximity signal; 0.91% of 650,000 active; inhibition, % at 2.6 µM; Microphthalmia-associated transcription factor (Homo sapiens), O75030; in the data active = inhibition above about 50%
Target sequence (O75030 whole entry, looked up): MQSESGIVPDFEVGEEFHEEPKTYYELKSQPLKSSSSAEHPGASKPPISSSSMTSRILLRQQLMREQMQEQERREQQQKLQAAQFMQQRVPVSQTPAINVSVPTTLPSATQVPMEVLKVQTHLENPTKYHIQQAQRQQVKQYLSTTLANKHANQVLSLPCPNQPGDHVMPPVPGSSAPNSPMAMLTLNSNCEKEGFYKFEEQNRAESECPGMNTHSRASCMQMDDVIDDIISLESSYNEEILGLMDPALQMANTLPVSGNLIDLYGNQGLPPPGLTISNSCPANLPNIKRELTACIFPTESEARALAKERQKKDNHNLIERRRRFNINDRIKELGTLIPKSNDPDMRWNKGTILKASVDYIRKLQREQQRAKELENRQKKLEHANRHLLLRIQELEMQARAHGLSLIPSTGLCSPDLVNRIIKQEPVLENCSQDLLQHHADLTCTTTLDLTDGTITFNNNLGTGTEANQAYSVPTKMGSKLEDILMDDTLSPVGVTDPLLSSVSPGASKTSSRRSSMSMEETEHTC
TEAD-YAP inh: TEAD-YAP interaction inhibition, primary screen, TEAD-YAP interaction inhibitor project, luminescence, HEK-TIYL cells; TEAD-Gal4/YAP UAS-luciferase luminescence; inhibition, % at 9.12 µM; 1.4% of 640,000 active; AID 1259422, 2018; in the data active = inhibition above about 32%
GPR151 activ: activators of human GPR151, primary screen, cell-based, PathHunter beta-arrestin, luminescence | PathHunter beta-arrestin GPR151 cells | activation, % at 11.2 µM | 1% of 650,000 active | AID 1508602, 2020; in the data active = activation above about 4.9%
MITF confirm: MITF inhibitors, retest of hits, confirmation, biochemical, AlphaScreen, triplicate; shares compounds with MITF primary; AlphaScreen MITF homodimerization, biotin/His-MITF beads; inhibition, % at 2.6 µM; AID 1259372, 2018; 16% of 4,700 active;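 active = inhibition above a cutoff derived from the DMSO control wells, cut at about 28% in these data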;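 note: inhibitors lower the bead chemiluminescence by keeping MITF from dimerizing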
AlphaScreen intf2: AlphaScreen optical interference compounds, counter-screen for MITF inhibitor project, biochemical, triplicate; shares compounds with MITF primary; LysRS AlphaScreen counterscreen, signal interference; inhibition, % at 2.6 µM; 7.6% of 4,700 active; AID 1259376, 2018;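 active = inhibition above a cutoff derived from the DMSO control wells, cut at about 30% in these data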
Large screens that a line does not name were inactive (follow-up assays come after a bar, where shown).

Cc1ccccc1N=Cc1ccccc1[N+](=O)[O-]	none
O=C1CC(=O)N(Cc2ccco2)C(=S)N1	MITF primary 70 | MITF confirm inactive | AlphaScreen intf2 62
O=C1CC(=O)N(Cc2ccco2)C(=O)N1	none
CCCN1CCN(CC(=O)NC(C)c2cccc(Cl)c2)CC1 (stereo unspecified)	MITF primary 91.7 | MITF confirm inactive | AlphaScreen intf2 inactive
CCOc1ccc(-c2ccc(NC(=O)c3c(OC)cccc3OC)cc2)nn1	MITF primary 99 | MITF confirm inactive | AlphaScreen intf2 inactive
COc1ccc(C(=O)C2CCN(C(=S)NCC3CCCO3)CC2)cc1 (stereo unspecified)	MITF primary 85 | MITF confirm inactive | AlphaScreen intf2 inactive
CCOC(=O)c1cnc2ccccc2c1Nc1cccc(OC)c1	MITF primary 73.4 | MITF confirm inactive | AlphaScreen intf2 inactive
COC(=O)c1ccc2c(=O)n(CCc3ccc(S(N)(=O)=O)cc3)c(SCC(=O)c3ccccc3)nc2c1	none
COc1ccc(OCCOc2ccc(C)cc2[N+](=O)[O-])cc1	none
CN(CCc1ccccn1)C(=O)c1ccccc1	MITF primary 60 | MITF confirm inactive | AlphaScreen intf2 inactive
COc1ccc(CN2CCN(Cc3c[nH]c4ccccc34)CC2)c(OC)c1	MITF primary 58 | MITF confirm inactive | AlphaScreen intf2 inactive
CCOC(=O)c1c(C)n(-c2ccc(C)cc2)c2ccc(OCC(O)CN3CCN(CCO)CC3)cc12 (stereo unspecified)	MITF primary 86 | MITF confirm inactive | AlphaScreen intf2 inactive
COc1cccc(CC2(C3CCN(Cc4cccnc4)CC3)NC(=O)N(C)C2=O)c1 (stereo unspecified)	none
CC1CN(Cc2ccccc2Cl)CC(C)O1 (stereo unspecified)	MITF primary 80.3 | MITF confirm inactive | AlphaScreen intf2 inactive
Cc1cccc(N2CCN(c3cccc(C)c3)C2c2ccc(Br)cc2)c1	none
COc1cccc(CN2CCN(Cc3ccccc3[N+](=O)[O-])CC2)c1	MITF primary 64 | MITF confirm inactive | AlphaScreen intf2 inactive
COc1cc(/C=N/NC(=O)c2nnn(-c3nonc3N)c2CN(C)C)cc(OC)c1O	none
Cc1ccc(-c2cc(C(=O)Nc3nnc(C)s3)c3ccccc3n2)s1	MITF primary 65 | MITF confirm inactive | AlphaScreen intf2 inactive
O=C(Cc1ccccc1)OCc1ccc(-c2ccc(Br)cc2)o1	none
COc1cc(/C=N/NC(=O)c2cc(Br)ccc2OC(C)C)ccc1O	none
CCN(CC(=O)Nc1cc(F)ccc1F)CC(=O)NC(C)C	MITF primary 63 | MITF confirm inactive | AlphaScreen intf2 inactive
COCCCNC(=O)c1c[nH]c2ccc(S(=O)(=O)N3CC(C)CC(C)C3)cc2c1=O (stereo unspecified)	none
CCCS(=O)(=O)N1CCN(Cc2ccccc2OCC)CC1	MITF primary 73.9 | MITF confirm inactive | AlphaScreen intf2 inactive
O=[N+]([O-])c1ccc(Nc2cccc3cccnc23)c([N+](=O)[O-])c1	none
O=C(c1ccccc1Cl)N1CCN(c2ccc([N+](=O)[O-])cc2)CC1	MITF primary 97 | MITF confirm inactive | AlphaScreen intf2 inactive
Cc1ccc(N[C@@H]2OC[C@@H](O)C(O)C2O)cc1N[C@@H]1OC[C@@H](O)C(O)C1O (stereo partly specified)	MITF primary 72 | MITF confirm 71 | AlphaScreen intf2 inactive
CC(C)(C)c1ccc(SCCc2ccccn2)cc1	MITF primary 63 | MITF confirm inactive | AlphaScreen intf2 inactive
O=C(c1ccc(C#CC2(O)CCCCC2)cc1)N1CCN(c2ccccc2)CC1	none
CC(C)c1ccc(C(C)C)c(SCCc2ccccn2)c1	MITF primary 53 | MITF confirm inactive | AlphaScreen intf2 inactive
Cc1nc(N(C)c2ccc(C(C)C)cc2)c2c(C)c(C(=O)O)sc2n1	none
CCNc1nc(Nc2ccc(N3CCOCC3)cc2)c2cc(OC)c(OC)cc2n1	none
CN(CCc1ccccn1)Cc1ccc(Br)cc1	none
FC(F)(F)c1ccccc1CN1CCN(C2CCCCC2)CC1	MITF primary 69 | MITF confirm inactive | AlphaScreen intf2 inactive
Cc1c(C(=O)N2CCN(c3ccc(-c4ccccn4)nn3)CC2)cnn1-c1ccccc1	MITF primary 75 | MITF confirm 96 | AlphaScreen intf2 101
O=S(=O)(c1ccc(Br)cc1)n1c(SCc2cccc(F)c2)nc2ccccc21	MITF primary 110 | MITF confirm inactive | AlphaScreen intf2 inactive
O=C(CSCC(=O)OCC(=O)N1CCOCC1)Nc1ccc(Br)cn1	none
COCCn1c(SCC#N)nnc1-c1ccccc1	MITF primary 65 | MITF confirm inactive | AlphaScreen intf2 inactive
Cc1cc2c(cc3c(=O)n(CC(=O)N4CC(C)CC(C)C4)nc(C)n32)s1 (stereo unspecified)	none
CC(C)n1cnc2c(NCc3cccc(C(F)(F)F)c3)nc(-c3ccccc3)nc21	none
CC(=O)Nc1ccc(NC(=O)C2CC=CCC2C(=O)O)cc1 (stereo unspecified)	none
CN(CCc1ccccn1)Cc1ccc(F)c(Br)c1	MITF primary 67.7 | MITF confirm inactive | AlphaScreen intf2 inactive
CCCCCCNC(=O)c1c[nH]c2ccc(S(=O)(=O)N3CC(C)CC(C)C3)cc2c1=O (stereo unspecified)	none
O=C(/C=C/c1ccco1)/C=C/c1ccco1	MITF primary 67.9 | MITF confirm 76.9 | AlphaScreen intf2 96.9
CCc1ccc(-c2cc(C(=O)Nc3cc(C(=O)OC)cc(C(=O)OC)c3)c3ccccc3n2)cc1	MITF primary 53 | MITF confirm inactive | AlphaScreen intf2 inactive
O=C(Cc1ccccc1)Nc1cc(C(=O)O)cc(C(=O)O)c1	none
Cc1ccc(OCCCN2CCCCC2)c([N+](=O)[O-])c1	MITF primary 87 | MITF confirm inactive | AlphaScreen intf2 inactive
COC(=O)CCCC[C@H]1SC[C@H]2NC(=O)N[C@H]21	none
c1ccc2c(-c3cnn4c(N5CCOCC5)ccnc34)cccc2c1	none
NS(=O)(=O)c1ccc(CNc2ccc3ncc(-c4cccc(C(=O)O)c4)n3n2)cc1	MITF primary 69.2 | MITF confirm inactive | AlphaScreen intf2 inactive
COC(=O)CN1C(=O)S/C(=C/c2ccc(Br)cc2)C1=O	none
CCN(CC)S(=O)(=O)c1cc(C(=O)Nc2ccc(Cl)cc2)ccc1Br	MITF primary 71.7 | MITF confirm inactive | AlphaScreen intf2 inactive
COc1ccc(-c2cc(=O)c3c(O)cc(OC)cc3o2)cc1	none
COc1cc(CN2CCN(Cc3ccc(Br)cc3)CC2)cc2c1OCO2	MITF primary 69 | MITF confirm inactive | AlphaScreen intf2 inactive
NC(=O)NC(=O)COC(=O)c1c2c(nc3ccccc13)/C(=C/c1ccccc1)CC2	none
COc1ccc(NC(=O)CSc2ncnc3c2nnn3-c2ccc(F)cc2)cc1	none
CCCCN(C)CCNC(=O)C1CC(=O)N(CCc2ccc(C)cc2)C1 (stereo unspecified)	none
O=C(c1ccc(-c2ccccc2)cc1)N1CCN(Cc2cccnc2)CC1	MITF primary 68 | MITF confirm inactive | AlphaScreen intf2 inactive
N#CC1=C(SCc2ccccc2)NC(=O)CC1c1ccc2c(c1)OCO2 (stereo unspecified)	none
